Results filed as inconclusive are left out. Where a call stands in place of a potency, no number is given. Activity calls are given as the source filed them. Calls come from the whole dose curve; as a rule, active = well fitted curve in the direction sought with a large enough effect; inconclusive = small, poorly fitted or top-dose-only effect, or another doubt; inactive = no such curve, though single readings can be large; an effect the other way counts as inactive or inconclusive.

Chain of Glutaminase kidney isoform, mitochondrial (Homo sapiens) (O94925 whole entry, looked up, canonical isoform): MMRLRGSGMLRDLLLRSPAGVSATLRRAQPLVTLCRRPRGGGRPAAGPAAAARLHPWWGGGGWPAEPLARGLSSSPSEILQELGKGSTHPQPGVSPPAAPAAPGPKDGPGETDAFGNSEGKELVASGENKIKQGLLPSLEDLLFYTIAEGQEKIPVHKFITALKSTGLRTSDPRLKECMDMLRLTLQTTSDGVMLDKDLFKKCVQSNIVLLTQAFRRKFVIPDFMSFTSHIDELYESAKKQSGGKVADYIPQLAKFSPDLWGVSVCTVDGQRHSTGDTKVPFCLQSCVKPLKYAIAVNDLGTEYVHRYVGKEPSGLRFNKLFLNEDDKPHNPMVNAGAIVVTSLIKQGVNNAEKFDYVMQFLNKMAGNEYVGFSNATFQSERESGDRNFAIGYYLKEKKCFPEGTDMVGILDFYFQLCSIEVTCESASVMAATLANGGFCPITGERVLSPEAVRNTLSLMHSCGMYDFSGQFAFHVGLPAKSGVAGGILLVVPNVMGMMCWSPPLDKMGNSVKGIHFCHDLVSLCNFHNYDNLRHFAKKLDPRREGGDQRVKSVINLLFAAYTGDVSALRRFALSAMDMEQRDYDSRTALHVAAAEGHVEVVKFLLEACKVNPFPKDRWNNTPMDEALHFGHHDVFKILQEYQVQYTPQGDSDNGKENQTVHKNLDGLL
Chain of Glucagon-like peptide 1 receptor (Homo sapiens) (P43220 whole entry, looked up): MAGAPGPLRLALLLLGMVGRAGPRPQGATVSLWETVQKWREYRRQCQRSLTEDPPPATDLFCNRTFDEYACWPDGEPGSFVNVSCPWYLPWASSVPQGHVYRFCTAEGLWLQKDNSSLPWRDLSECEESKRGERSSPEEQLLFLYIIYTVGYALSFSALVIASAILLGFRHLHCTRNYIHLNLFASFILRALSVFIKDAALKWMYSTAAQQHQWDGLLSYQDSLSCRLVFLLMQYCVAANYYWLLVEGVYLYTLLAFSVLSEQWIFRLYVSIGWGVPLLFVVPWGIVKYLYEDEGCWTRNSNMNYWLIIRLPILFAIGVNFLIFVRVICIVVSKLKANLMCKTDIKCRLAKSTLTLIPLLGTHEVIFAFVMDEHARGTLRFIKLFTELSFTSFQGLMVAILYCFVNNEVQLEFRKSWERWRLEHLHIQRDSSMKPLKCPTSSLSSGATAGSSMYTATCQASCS

The target of the first assay is Glutaminase kidney isoform, mitochondrial (Homo sapiens) (UniProt O94925). In words: qHTS for Inhibitors of Glutaminase (GLS): LOPAC Validation (AID 624146).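 Note: glutamate product detected by oxidase and peroxidase coupled Amplex red fluorescence gain; nearly all actives have a fitted effect of over 60% in size.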 Conditions: glutaminase enzyme activity inhibition; series mostly up to 46.1 µM. An outline of the steps:
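Human kidney-isoform GLS in 45 mM KH2PO4 pH 8.2, 0.02% Tween-20, with compound, started with 1mM L-Glutamine (added stock). Glutamate oxidase/HRP/Amplex red coupled fluorescence read at start and after 30 min at RT.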
For the compound `O=c1[nH]oc2c1CCNC2`, the Potency entry is “inactive”.

Consider `CN1C(=O)CCS(=O)(=O)C1c1ccc(Cl)cc1` (stereo not given), for which the Potency result was “inactive”.

As for `O=C(O)CCCc1ccc(N(CCCl)CCCl)cc1`, the Potency result was “inactive”.

Tested on in another assay: not listed separately
Briefly: qHTS of Trypanosoma Brucei Inhibitors: LOPAC Validation (AID 624147). The conditions noted are these: purified enzyme assay, luminescence, 45 min; series mostly up to 57.5 µM. An outline of the steps: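 Assay buffer: 50 mM TEA pH 7.2, 100 mM KCl, 10 mM MgCl2, 0.05% BSA, 0.01% Tween-20. Pyruvate kinase from T. brucei plus substrate met compound, then ADP (130 uM final). Luminescence was read post 45 min RT.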
On to `O=c1[nH]oc2c1CCNC2`, for which the result was inactive.

With `CN1C(=O)CCS(=O)(=O)C1c1ccc(Cl)cc1` (stereo not given), the call was inactive.

For `O=C(O)CCCc1ccc(N(CCCl)CCCl)cc1`, the result was inactive.

Another assay deals with Glucagon-like peptide 1 receptor (Homo sapiens) (UniProt P43220). In words: qHTS of GLP-1 Receptor Agonists: LOPAC Validation (AID 624148).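 Note: luminescence from a luciferase reporter switched on by cAMP; higher luminescence signal means agonism.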 The conditions noted are these: GLP-1R agonist cell assay; series mostly up to 46.1 µM. An outline of the steps:
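Agonism scored as increased luciferase luminescence driven by cAMP in HEK293 clones carrying GLP-1R. Cells settled 12 hours, received compound for 4-6 hr at 37 deg C, 5% CO2, and were read after 12 min detection reagent at RT.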
Turning to `O=c1[nH]oc2c1CCNC2`, the call was inactive.

As for `CN1C(=O)CCS(=O)(=O)C1c1ccc(Cl)cc1` (stereo not given), the compound was classed as inactive.

As for `O=C(O)CCCc1ccc(N(CCCl)CCCl)cc1`, the compound was classed as inactive.

Tested on in the next assay: not listed separately
In words: qHTS of Nrf2 Activators: LOPAC Validation (AID 624149). Conditions: Nrf2/ARE reporter cell assay; series mostly up to 46.1 µM. In a few lines:
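ARE reporter activation measured in AREc32 firefly luciferase cells after 24 hr compound exposure; Steady-Glo luminescence.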
For the compound `O=c1[nH]oc2c1CCNC2`, the result was inactive.

As to `CN1C(=O)CCS(=O)(=O)C1c1ccc(Cl)cc1` (stereo not given), the call was inactive.

Turning to `O=C(O)CCCc1ccc(N(CCCl)CCCl)cc1`, the outcome was inactive.

Tested on in a further assay: not listed separately
Briefly: HTS Assay for Allosteric Antagonists of the Human D2 Dopamine Receptor: Hit Validation in HTRF (AID 624455).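 Note: stable D1 dopamine receptor cell line scored for blocking the D1 response.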 Conditions: Cells stably expressing D1 dopamine receptor, inhibition mode; series mostly up to 46.1 µM. In a few lines:
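Signal from an HTRF read-out in D1-expressing stable cells gave hit activity as inhibition of the D1 response.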
For the compound `O=c1[nH]oc2c1CCNC2`, the Potency entry is “inactive”.

On to `CN1C(=O)CCS(=O)(=O)C1c1ccc(Cl)cc1` (stereo not given), for which the Potency result is “inactive”.

For the compound `O=C(O)CCCc1ccc(N(CCCl)CCCl)cc1`, the Potency result is “inactive”.

The values above are taken from PubChem BioAssay (NCATS).
